Laboratory results from PubChem BioAssay (NCI).
This is part of a sample that, as a whole, favours compounds with a hit. Of some 83,000 tested, about 20% had one in any assay.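 Note: values are percent growth. 100 is the growth of untreated cells, values between 100 and 0 indicate rising inhibition; between -100 and 0 indicates cell death.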 Calls of active or inactive are those of the source.

Tested on: NCI/ADR-RES ovarian
Test: NCI-60 one-dose screen, 48 h (100 = growth as untreated, 0 = no growth, -100 = all killed)
Details: 10 µM unless noted
Procedure: Growth inhibition of the NCI/ADR-RES human […] tumor cell line is measured as a screen for anti-cancer activity. Cells are grown in 96 well plates and exposed to the test compound for 48 hours. Compounds are tested at a single concentration, which is 10^-5 M for most compounds. The reported endpoint is percent growth (GI% or GIPRCNT), where numbers from 0 - 100% represent growth inhibition, and numbers from -100% - 0 represent cell death. For example, a value of 40 represents 60% growth inhibition. A value of 0 means no net growth occurred over the course of the experiment. A value of -40 indicates 40% of cells at the beginning of the experiment died by the end of the experiment. A value of -100 means all cells are dead at the end of the experiment.
NCI-60 Human Tumor Cell Lines Screen was performed using the standard one-dose NCI protocol, which is described in more detail at https://dtp.cancer.gov/discovery_development/nci-60/default.htm.
Compounds with GIPRCNT values below 10 were considered active. Activity score was based on GIPRCNT using the following formula: […]
Score is 0 for GIPRCNT values of 100 or above, 50 for GIPRCNT values of 0, and 100 for GIPRCNT values of -100.

SMILES	growth
O=C(CCc1nnc2sc(/C=C\c3ccccc3)nn12)c1nc2ccccc2[nH]1	89.5% (inactive)
COc1ccc(CSc2nc3cc(OC)c(OC)cc3c(=O)n2-c2ccc(Cl)cc2)cc1	101% (inactive)
O=C(N/N=C/c1ccc(OC(F)F)c(OC2CCCC2)c1)c1cnn2c1NC(c1ccccc1)C2 (stereo not given)	72.8% (inactive)
O=C1CC2c3cc(-c4cc5ccccc5o4)ccc3CCN2C(=O)N1c1ccccc1 (stereo not given)	81.4% (inactive)
CC1=CN2C(=NC3=C(CCCC/C3=C\c3ccccc3)C2c2ccccc2)S1 (stereo not given)	100% (inactive)
COc1ccc(/C=C2\CN(Cc3cn(CCCNc4ccnc5cc(Cl)ccc45)nn3)C/C(=C\c3ccc(OC)c(OC)c3)C2=O)cc1OC	94.4% (inactive)
Brc1ccc(Br)nn1	-32.5% (active)
CCOC(=O)c1cnn(CC(O)c2ccc(F)cc2)c1NC(=O)Nc1ccccc1F (stereo not given)	101% (inactive)
Clc1ccccc1Nc1ccc2nnc(-c3ccncc3)n2n1	105% (inactive)
Cc1nc2cc(Nc3nc(Nc4ccc(F)cc4)nc(-c4ccc(Cl)cc4)n3)ccc2n1Cc1ccccc1	59.1% (inactive)
CC[Si](CC)(CC)OC1[C@@H](O[Si](CC)(CC)CC)[C@@H](CNC(=O)NC)O[C@H]1n1cnc2c(NC(=O)Nc3ccccc3)ncnc21 (stereo not given in full)	91.8% (inactive)
Cc1cc(NS(=O)(=O)c2ccc(NC(=O)COc3ccc(-c4cc5ccccc5[nH]4)cc3)cc2)no1	9.15% (active)
C=C1CC[C@@H]2[C@@](C)(CCC[C@]2(C)C(=O)O)[C@@H]1CC[C@H](CO)CCO	104% (inactive)
CCOC(=O)c1c(Cl)c2c(n1Cc1cc(OC)cc(OC)c1)-c1oncc1CCC2	8.44% (active)
O=C1C(Cl)=C(NCCCN2CCOCC2)C(=O)c2ccccc21	99.1% (inactive)
O=C1N/C(=C\c2ccccc2)c2ncccc21	103% (inactive)
Clc1ccc(Nc2nc(Nc3ccccc3)nc(Nc3ccc(-c4cc(-c5ccc(Cl)cc5)on4)cc3)n2)cc1	51.4% (inactive)
CSc1ccc(OC(C)=O)cc1C	103% (inactive)
CN1CCN(c2nc(-c3ccncc3)nc3sc4c(c23)CCCCCC4)CC1	64.9% (inactive)
O=C(Nc1ccc(F)cc1)c1ccc(C(=O)Nc2ccc(F)cc2)cc1	116% (inactive)

SMILES	growth
COc1cc2cc(Oc3ccc(NC(=O)Nc4cccc(C(F)(F)F)c4)cc3)c(C)nc2cc1OCCN1CCCCC1	20.1% (inactive)
O=C1C(Br)=C(c2ccccc2)C(=O)C(Br)=C1c1ccccc1	103% (inactive)
COc1ccccc1CNCCCCCCCCCCCCN1C(=O)c2ccc3c4c(ccc(c24)C1=O)C(=O)N(CCCCCCCCCCCCNCc1ccccc1OC)C3=O	85% (inactive)
O=S(=O)(Nc1ccccc1Cl)c1ccc(-c2cnc(C3CC3)o2)cc1	8.53% (active)
CCOC(=O)c1cc2c(n(C)c1=O)-c1cnn(-c3ccc(OC)cc3)c1CC2	114% (inactive)
Cc1ccc(S(=O)(=O)c2ccc3[nH]c(=O)[nH]c(=O)c3c2)cc1	107% (inactive)
CCCCCCCCCCCCCCn1c2ccccc2c2c3c(c4c5cc(OC)ccc5oc4c21)C(=O)NC3=O	107% (inactive)
COc1ccc(/C=C/C(=O)N2CCC(O)CC2)cc1OC1CCCC1	106% (inactive)
O=C1Nc2ccc(Cl)cc2/C1=N/N=C(c1ccccc1)c1ccccc1	98% (inactive)
CCCCC/C=C\C/C=C/CCCCCCCCNC(=O)Nc1ccc([N+](=O)[O-])cc1	21.5% (inactive)
CCCCc1ccc(NC(=O)C(F)(F)F)cc1	103% (inactive)
COc1cc(-c2nc(SC(C)C)nc(Nc3cccc(C)c3)c2C#N)cc(OC)c1OC	105% (inactive)
CCCN(CCC)c1ccc(/C=C/c2ccc3cc(OCC)ccc3n2)cc1	93.1% (inactive)
Cc1ccc(S(=O)(=O)N2C/C(=C\c3cc(F)cc(F)c3)C(=O)/C(=C/c3cc(F)cc(F)c3)C2)cc1	7.23% (active)
O=c1onc(-c2ccccc2)c2ccccc12	103% (inactive)
COc1cc2cc(Oc3ccc(NC(=O)Nc4ccc(Cl)c(C(F)(F)F)c4)cc3)c(C)nc2cc1OCCN1CCCCC1	3.87% (active)
CN1CCN(C)c2cncc(Br)c2C1=O	98.3% (inactive)
CNc1ccc(Br)cc1-c1n[nH]c(=O)[nH]c1=O	105% (inactive)
CC(C)N1CCN(c2ccc(OC[C@H]3CO[C@](Cn4cncn4)(c4ccc(Cl)cc4Cl)O3)cc2)CC1	88.1% (inactive)
Cc1ccc(N(CSc2ccc(Cl)cc2)CSc2ccc(Cl)cc2)cc1	31.5% (inactive)
